High-throughput results: PubChem BioAssay, several laboratories
Shown are actives, neighbours in structure and some others; about 2.5% of the full set was active somewhere.
rCAG RNA binder: binds r(CAG) RNA repeats | inhibition, % at 3 µM | r(CAG) RNA repeat, TO-PRO-1 dye displacement fluorescence | 370,000 compounds, 1.3% hits;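 active = inhibition above the plate cutoff, the mean of all test compounds on that plate plus 3 SD, cut at about 35% in these data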;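 note: 0% = DMSO alone and 100% = 100 µM mitoxantrone as full dye displacement; higher means more dye released from RNA so lower well fluorescence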
Exocytosis inh: blocks lytic granule exocytosis. TALL-104 LAMP-1 surface exposure, flow cytometry; cells stimulated with thapsigargin and PMA. inhibition, % at 10 µM. 360,000 compounds, 0.66% hits. AID 651702;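 active = inhibition above about 55%, limit read from the data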
PG9 Ab binder: binds the HIV-1 gp120 antibody PG9. TR-FRET gp120-PG9 antibody binding. inhibition, % at 6.7 µM. 360,000 compounds, 0.43% hits. AID 624416; in the data active = inhibition above about 8.5%
ABCB6 inh 2: inhibitors of human ABC transporter ABCB6. AID 602162. fluorescence ratio to DMSO, % at 10 µM. 360,000 compounds, 0.19% hits. Q9NP58. K562-ABCB6 porphyrin accumulation, flow cytometry, 1 h; stronger effect = lower value;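 active = fluorescence ratio to DMSO below 75%, the collection mean minus 3 SD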;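 note: signal is porphyrin accumulated inside mitochondria; 100% equals median channel fluorescence of DMSO control wells; lower ratio means ABCB6 inhibition with less porphyrin fluorescence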
Target sequence (Q9NP58 whole entry, looked up): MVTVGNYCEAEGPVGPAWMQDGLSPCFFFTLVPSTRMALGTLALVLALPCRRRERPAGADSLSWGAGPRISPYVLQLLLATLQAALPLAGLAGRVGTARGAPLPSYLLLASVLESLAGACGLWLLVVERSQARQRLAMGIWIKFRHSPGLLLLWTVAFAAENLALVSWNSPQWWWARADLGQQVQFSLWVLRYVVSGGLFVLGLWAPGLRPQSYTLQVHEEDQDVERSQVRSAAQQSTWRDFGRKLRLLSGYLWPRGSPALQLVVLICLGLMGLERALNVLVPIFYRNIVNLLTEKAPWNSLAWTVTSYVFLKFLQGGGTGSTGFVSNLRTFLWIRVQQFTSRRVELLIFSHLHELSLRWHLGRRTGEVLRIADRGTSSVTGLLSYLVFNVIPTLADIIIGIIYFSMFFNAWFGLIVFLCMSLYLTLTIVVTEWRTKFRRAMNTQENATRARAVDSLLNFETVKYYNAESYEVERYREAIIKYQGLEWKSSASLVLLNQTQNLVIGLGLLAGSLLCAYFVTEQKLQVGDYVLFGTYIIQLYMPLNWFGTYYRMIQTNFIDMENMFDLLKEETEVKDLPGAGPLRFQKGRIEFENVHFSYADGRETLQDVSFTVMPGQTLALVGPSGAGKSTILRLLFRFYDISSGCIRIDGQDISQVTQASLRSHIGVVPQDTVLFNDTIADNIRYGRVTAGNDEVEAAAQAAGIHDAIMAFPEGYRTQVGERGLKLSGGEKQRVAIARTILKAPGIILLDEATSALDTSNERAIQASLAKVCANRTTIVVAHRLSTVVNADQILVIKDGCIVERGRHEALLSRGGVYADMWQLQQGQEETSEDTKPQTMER
PG9 binder conf: PG9 antibody binding, confirmed; shares compounds with PG9 Ab binder; TR-FRET PG9 antibody binding, biochemical; inhibition, % at 6.7 µM; 1,500 compounds, 90% hits; AID 651571; in the data active = inhibition above about 9%
PGV04 counter: binds control antibody PGV04 in PG9 binder counter-screen; shares compounds with PG9 Ab binder; TR-FRET PGV04 antibody-gp120 binding, biochemical; inhibition, % at 6.7 µM; 1,500 compounds, 95% hits; AID 651604; in the data active = inhibition above about 9.5%
Numbers without * were called inactive; . = no result shown.

SMILES | rCAG RNA binder | Exocytosis inh | PG9 Ab binder | ABCB6 inh 2 | PG9 binder conf | PGV04 counter
O=C(CCCn1c(SCc2cccc(F)c2)nc2ccccc2c1=O)NCC1CCCO1 (configuration not stated) | -4 | 0 | 13* | 98 | 9.5* | 13*
O=C(Nc1ccc2c(c1)C(=O)NC2=O)c1cc(Cl)ccc1Cl | 5 | -1 | 9.5* | 99 | 10* | 15*
Cc1nn(-c2ccccc2)c2sc(C(=O)NNC(=O)COc3cccc4ccccc34)cc12 | 7 | 7 | 10* | 98 | 11* | 20*
O=C(Cc1cccc2ccccc12)Nc1ccccc1C(=O)O | 18 | 1 | 1 | 99 | . | .
COc1ccccc1CNc1ncnc2cc(Cl)ccc12 | 1 | 2 | 90* | 97 | 91* | 93*
COc1ccc(CC(N)c2csc(NC(=O)Nc3cc(OC)ccc3OC)n2)cc1 (configuration not stated) | 13 | 9 | 2 | 97 | . | .
O=C(Cc1ccc(NC(=O)C2CCCN(C(=O)CCc3ccccc3)C2)cc1)Nc1cccc(C(=O)N2CCCC2)c1 (configuration not stated) | 4 | 15 | 0 | 96 | . | .
CC(C)CC(=O)NC(=S)Nc1sc2c(c1C(N)=O)CCC2 | 0 | -3 | 17* | 100 | 26* | 33*
c1ccc(Cc2nnc(Sc3ccccc3)c3ccccc23)cc1 | 0 | 14 | 29* | 96 | 29* | 36*
COC(=O)C1CN(Cc2cn(Cc3ccc(C)cc3)nn2)CCS(=O)(=O)N1Cc1ccc(C)cc1 (configuration not stated) | 2 | . | . | . | . | .
CCOC(=O)Cn1c(=NC(=O)CSC(C)=O)sc2cc(OC)ccc21 | 7 | -1 | 13* | 112 | 18* | 23*
O=C(CC12CC3CC(CC(C3)C1)C2)NC(=S)Nc1ccc(CN2CCOCC2)cc1 | -2 | -1 | -2 | 101 | . | .
O=C1NC(Cc2ccccc2)c2nc3cc(Cl)ccc3c(=O)n2-c2ccccc21 (configuration not stated) | 3 | . | -1 | . | . | .
COc1cccc(Nc2nc(Nc3ccc(Cl)c(C(=O)O)c3)nc(C)c2[N+](=O)[O-])c1 | 10 | 3 | 0 | 95 | . | .
CCc1c(-c2ccccc2Br)ncn1CCc1ccccc1OC | 1 | . | 2 | . | . | .
CN(C)S(=O)(=O)c1ccc(N2CCCC2)c(C(=O)NCc2cccc(C(F)(F)F)c2)c1 | -2 | 2 | 12* | 98 | 17* | 25*
COC(=O)c1c(NC(=O)c2ccccc2C(=O)O)sc2c1CCCC2 | 24 | -9 | -2 | 78 | . | .
COC(=O)C1=C(C)N(C)C(=NCc2cc(OC)c(OC)c(OC)c2)NC1c1ccc(C(F)(F)F)cc1 (configuration not stated) | 7 | . | 2 | . | . | .
CCOC(=O)C1CCCN(Cc2ccc(OC)c(OCc3ccccc3)c2)C1 (configuration not stated) | -9 | -1 | 0 | 93 | . | .
COc1ccc(OCC(=O)Nc2cc(S(=O)(=O)N3CCCC3)ccc2OCC(F)(F)F)cc1 | -4 | -11 | 9.3* | 99 | 21* | 28*
Cc1ccc(N2C(=O)c3ccccc3C2=O)cc1 | -1 | -2 | 0 | 99 | . | .
CCCCCc1c(-c2ccc(F)cc2F)ncn1CCc1ccccc1OC | -1 | 21 | -2 | 116 | . | .
CC(C)CNC(=O)CCc1nc(-c2ccccc2)no1 | 0 | -5 | -1 | 99 | . | .
CS(=O)(=O)c1ccc2nc(NC(=O)c3cc4ccccc4o3)sc2c1 | 9 | 0 | 9.6* | 86 | 24* | 33*
Cc1ccc(CNC(=O)C2CCC(=O)N(Cc3ccccc3F)C2)s1 (configuration not stated) | -1 | 7 | -2 | 94 | . | .
SMILES | rCAG RNA binder | Exocytosis inh | PG9 Ab binder | ABCB6 inh 2 | PG9 binder conf | PGV04 counter
COC(=O)c1ccc(C(NC(=O)c2cccnc2)NC(=O)c2cccnc2)cc1 | -1 | 9 | 0 | 97 | . | .
COc1ccc2nc(SCC(=O)NC3CCCC3)c(C)cc2c1 | -3 | 13 | 34* | 93 | 26* | 33*
CCOc1cc(CN2CCCC(N3CCN(c4ccc(F)cc4)CC3)C2)ccc1OC (configuration not stated) | -10 | 46 | -2 | 99 | . | .
NNC(=O)c1cc(-c2cccs2)nc2ccccc12 | 14 | 0 | -1 | 94 | . | .
CC(=O)c1ccc(N2CCN(C(=O)c3ccc(-c4ccccc4)cc3)CC2)cc1 | 2 | 2 | 26* | 97 | 44* | 54*
COc1ccc(-c2csc(-n3ncc(C(=O)O)c3C(F)(F)F)n2)cc1 | 5 | -10 | 16* | 97 | 22* | 36*
CC(=O)Nc1ccc2[nH]c3ccccc3c2c1 | 2 | 0 | -1 | 99 | . | .
O=c1ccc(-c2ccc(S(=O)(=O)N3CCN(c4ccccc4)CC3)o2)n[nH]1 | 3 | -2 | 25* | 95 | 43* | 48*
COc1ccccc1CC(=O)NCc1nn(-c2ccccc2)nc1C | -3 | -8 | 1 | 101 | . | .
CCOC(=O)CNC(=S)N(CCCN1CCN(C)CC1)Cc1cccs1 | -5 | 10 | 13* | 94 | 5 | 9.8*
COCc1ccc(C(=O)N2CCCC(Nc3ccc(C(C)C)cc3)C2)o1 (configuration not stated) | -9 | -4 | -1 | 92 | . | .
Cc1ccc(NC(=O)Cn2cc(S(=O)(=O)c3ccc(C)cc3)c(=O)c3cc(F)ccc32)cc1 | 9 | -4 | 13* | 99 | 36* | 62*
O=C(CCCN1C(=O)/C(=C\c2cccs2)SC1=S)Nc1cc([N+](=O)[O-])ccc1O | 5 | 0 | -1 | 93 | . | .
CC(=O)NS(=O)(=O)c1ccc(NC(=O)[C@@H]2CCCN2S(=O)(=O)c2ccc(Cl)cc2)cc1 | 29 | 2 | 1 | 100 | . | .
O=c1[nH]c2ccc(Cl)cc2c(O)c1Cc1ccccc1 | 1 | 4 | 9.0* | 100 | 11* | 14*
Cc1nc(SCC(=O)Nc2ccccc2Cl)c2c(C)c(C)sc2n1 | 6 | 5 | 19* | 94 | 12* | 17*
COc1ccc2c(C)cc(SCC(=O)NC3CCCC3)nc2c1 | 0 | -2 | 11* | 92 | 15* | 29*
CCOc1ccc(NC(=O)C2CCCN(S(=O)(=O)c3ccc4[nH]c(=O)ccc4c3)C2)cc1 (configuration not stated) | 2 | -4 | 11* | 106 | 38* | 63*
CC1=CSC2=NC(=O)/C(=C\c3cccn3-c3ccccc3)C(=N)N12 | 5 | 10 | -2 | 95 | . | .
COc1ccc(C(=O)Nc2nnc(Cc3ccc(OC)c(OC)c3)s2)cc1 | 24 | -1 | 9.5* | 98 | 11* | 20*
O=C(Nc1sc2c(c1C(=O)O)CCCC2)c1cccs1 | 19 | 1 | 2 | 101 | . | .
COCCn1c(=O)c2c(nc3n2CCCN3CCc2ccc(OC)c(OC)c2)n(C)c1=O | -5 | 1 | 1 | 95 | . | .
S=c1[nH]nc(-c2ccccn2)n1/N=C/c1ccc(-c2ccccc2Br)o1 | 12 | 1 | 15* | 100 | 8 | 25*
CCN(CC)c1ccc2cc(-c3nc4ccccc4n3C)c(=O)oc2c1 | -22 | -2 | 10* | 110 | 11* | 17*
COCCN(CC(=O)NC1CCCCC1)C(=O)CCCC(=O)Nc1ccccn1 | -4 | 0 | -2 | 98 | . | .
NC(=O)C1(c2ccccc2)OC1c1ccccc1 (configuration not stated) | 0 | 22 | -2 | 105 | . | .
CC[C@@]1(O)C(=O)OCc2c1cc1n(c2=O)Cc2cc3c(CN(C)C)c(O)ccc3nc2-1 | -50 | 0 | 12* | 106 | 12* | 20*
